ROC1-CUL1 inh: blocks human RBX1-Cullin-1 di-ubiquitin formation; P62877+Q13616; inhibition, % at 10 µM; in vitro K48 di-Ub FRET, acceptor:donor ratio, 45 min; 0.6% of 140,000 active; in the data active = inhibition above about 25%
Target sequence (P62877 whole entry, looked up): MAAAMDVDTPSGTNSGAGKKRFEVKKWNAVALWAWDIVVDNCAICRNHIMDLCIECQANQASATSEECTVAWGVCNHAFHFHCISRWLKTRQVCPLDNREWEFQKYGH
Target sequence (Q13616 whole entry, looked up): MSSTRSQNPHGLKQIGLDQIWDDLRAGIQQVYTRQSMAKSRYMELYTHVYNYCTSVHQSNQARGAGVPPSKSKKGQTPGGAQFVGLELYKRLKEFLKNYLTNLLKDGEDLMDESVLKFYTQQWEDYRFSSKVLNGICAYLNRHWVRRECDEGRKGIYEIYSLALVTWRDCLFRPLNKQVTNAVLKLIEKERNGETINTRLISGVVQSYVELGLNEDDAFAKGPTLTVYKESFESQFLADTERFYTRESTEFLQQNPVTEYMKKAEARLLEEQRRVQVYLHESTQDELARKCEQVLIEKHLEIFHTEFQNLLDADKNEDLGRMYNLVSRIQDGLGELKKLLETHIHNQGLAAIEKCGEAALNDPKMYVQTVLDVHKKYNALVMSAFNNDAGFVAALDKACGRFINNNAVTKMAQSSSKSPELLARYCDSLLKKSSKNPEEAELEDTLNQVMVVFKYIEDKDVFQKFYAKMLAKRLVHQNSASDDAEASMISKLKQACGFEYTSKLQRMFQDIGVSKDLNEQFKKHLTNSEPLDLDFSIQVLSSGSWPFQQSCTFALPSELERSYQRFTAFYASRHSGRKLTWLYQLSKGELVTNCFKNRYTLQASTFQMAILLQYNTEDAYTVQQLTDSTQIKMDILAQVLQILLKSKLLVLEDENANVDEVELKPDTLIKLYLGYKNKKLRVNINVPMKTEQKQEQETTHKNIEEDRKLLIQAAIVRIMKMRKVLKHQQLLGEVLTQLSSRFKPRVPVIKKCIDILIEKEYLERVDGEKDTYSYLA
Starred values were filed as active, the others as inactive. The entries come from a sample that favours hits as a whole.

SMILES	ROC1-CUL1 inh
CC1=Nc2nc(SCc3ccccc3F)nn2C(c2ccc(F)cc2)C1C(=O)Nc1cccnc1 (stereo unspecified)	-10.2
Cc1cccc(NC(=O)CCn2nc(C)c3c(C)n(-c4ccccc4)nc3c2=O)c1C	-3.6
N#Cc1c(-c2ccc(Cl)cc2)c2c(n(-c3ccccc3)c1=O)CCCC2	5.3
Cc1[nH]n(-c2ccccc2)c(=O)c1C(c1ccc(OCc2ccc(F)cc2)cc1)c1c(C)[nH]n(-c2ccccc2)c1=O	-6.9
Cc1[nH]n(-c2ccccc2)c(=O)c1C(c1ccc2c(c1)OCO2)c1c(C)[nH]n(-c2ccccc2)c1=O	45.8*
COc1ccc2nc(Sc3ncn[nH]3)cc(C)c2c1	-7.7
COc1cc(/C=C2/C(=O)NN(c3ccc(Br)cc3)C2=O)cc(Br)c1OC	7.1
CCOc1ccc2c(c1)c(=O)c(S(=O)(=O)c1ccc(C)cc1)cn2Cc1ccccc1Cl	-4.2
O=C(CSc1nc2sc3c(c2c(=O)n1-c1ccccc1)CCCC3)c1ccccc1	-14.2
CC(=O)C(=O)N=c1ccc2nc3ccc(NC(=O)C(C)=O)cc3oc-2c1	8.0
COc1cc(/C=C2\C(=O)NN(c3ccc(C)cc3)C2=O)cc(OC)c1OC	0.6
O=C1C=CC(=O)C(C(C=NCc2ccccc2)[N+](=O)[O-])=C1 (stereo unspecified)	97.3*
O=C(CN1CCOCC1)Nc1sc2c(c1C(=O)Nc1ccc(Br)cc1)CCCCC2	10.9
O=C1NC(=O)C(=Cc2cc(Cl)c(OCc3ccc(C(=O)O)cc3)c(Cl)c2)C(=O)N1	-2.2
Cc1cc(/C=C2/SC(=S)NC2=O)c(C)n1-c1ccccc1	2.3
CCOc1ccc(NC(=S)NCCO)cc1	10.6
Cc1ccccc1COc1ccc(Cl)cc1/C=C1\C(=O)NN(c2ccccc2)C1=O	8.8
N#Cc1c(-c2ccccc2)cc(-c2ccccc2)nc1SCCN1CCOCC1	99.7*
COc1cc(OC)c(C2c3c(n[nH]c3-c3ccccc3)OC(=N)C2C#N)cc1OC (stereo unspecified)	-1.6
COc1cc(C2C(C(=O)c3cc4ccccc4o3)C(=O)C(=O)N2c2nc3c(C)cc(C)cc3s2)ccc1OCc1ccccc1 (stereo unspecified)	4.3
CN(C)c1ccc(N=C(C#N)c2ccccc2)cc1	5.2
Clc1cccc(OCCCCCN2CCCC2)c1Cl	1.5
COc1ccc(-c2csc(-c3c[nH]c4ccccc34)n2)cc1C	-0.6
CSC1=N/C(=C\c2cc(Br)ccc2OCC(=O)O)C(=O)S1	49.8*
Cc1ccccc1N1CCN(S(=O)(=O)c2cccc3ccccc23)CC1	1.5
SMILES	ROC1-CUL1 inh
O=C1NC(=S)SC1=C1C=C(c2ccccc2)OC(c2ccccc2)=C1	-11.9
COCCCN1C(=O)CC(CC(=O)N2CCC(Oc3ccc(F)cc3)CC2)(c2ccccc2)C1=O (stereo unspecified)	0.3
COC(=O)CCC(=O)NNC(=O)CCc1ccccc1	-4.7
O=C(/C=C/c1ccccc1)C1C(=O)C(=O)N(c2ccccn2)C1c1ccccc1 (stereo unspecified)	7.5
CCC(C)c1cc(Cc2cc(C(C)CC)cc(C(=O)O)c2O)c(O)c(C(=O)O)c1 (stereo unspecified)	80.2*
CC(=O)Oc1ccc2occ(C(=O)c3ccccc3)c2c1	-10.1
CCCCCOc1ccc(C2C(C(=O)c3cc4ccccc4o3)C(=O)C(=O)N2c2nc(C)c(C(C)=O)s2)cc1OC (stereo unspecified)	0.7
O=C(COc1ccc(Br)cc1/C=C1/C(=O)ON=C1c1ccccc1)Nc1ccccc1	42.7*
CC(=O)N[C@@H](C)C(=O)NCc1cccnc1N(C)Cc1ccccc1	-1.1
COc1ccc(/C=C(\C)c2ccc(OC)cc2)cc1	-5.6
COc1ccc(-c2cc(C(=O)N=C3C(=O)N(c4ccccc4)N(C)C3C)c3ccccc3n2)c(OC)c1 (stereo unspecified)	9.4
O=C1C=C(N2CCOCC2)c2ccccc2C1=O	76.3*
Cc1cccc(N=C2NC(=O)/C(=C\c3ccc(OCc4ccccc4)cc3)S2)c1	-0.7
COc1ccc(-c2nc(CN3CCN(C(C)=O)CC3)c(C)o2)c(OC)c1	-8.9
O=c1[nH]c(CN2CCN(c3cccc(Cl)c3)CC2)nc2ccccc12	-3.3
CCSc1ncc(Cl)c(C(=O)Nc2c(Cl)cccc2Cl)n1	4.6
Brc1cc(-c2ccncn2)cs1	-3.3
COc1ccc(CNC(=O)N=C2CN(CC(C)C)C(=O)c3ccccc32)c(OC)c1	28.1*
O=C(O)COc1ccc(CC2=NC(=S)NC2=O)cc1	6.8
CS(=O)(=O)c1ncc(-c2ccc(Br)cc2)cn1	3.2
Cc1cc(OCc2cc(C(=O)N3CCN(C)C(C)C3)no2)cc(C)c1Cl (stereo unspecified)	4.1
CCCCC(=O)N1CC(C)N(C(=O)CCCC)CC1C (stereo unspecified)	-7.5
O=C(O)c1nn(-c2ccccc2)c(-c2ccccc2)c1C(=O)c1ccccc1	-5.1
Cc1occc1C(=O)N1CCC(C2CCN(Cc3cccnc3)CC2)C1 (stereo unspecified)	-2.4
COc1cccc(/C=C2\N=C(SC)SC2=O)c1OCc1ccccc1	-2.7
SMILES	ROC1-CUL1 inh
O=C(Oc1ccc2c(c1)OCO2)C1CCCCC1	-7.2
O=C1NN(c2ccc(Cl)cc2)C(=O)/C1=C/c1cc(Br)cc([N+](=O)[O-])c1O	85.1*
Cc1ccc2c(c1)-c1c(c(C(=O)N3CCN(c4cc(C)ccc4C)CC3)nn1C)CS2	44.2*
O=C1S/C(=C\c2ccccc2C(F)(F)F)C(=O)N1c1ccc(Cl)cc1	11.2
CC(=O)Nc1nc(Cl)cn(-c2ccc(C)cc2)c1=O	5.7
CC(C)CSc1nc(N)c(C#N)c(-c2cccs2)c1C#N	-3.2
COc1ccccc1C(c1c(C)[nH]n(-c2ccccc2)c1=O)c1c(C)[nH]n(-c2ccccc2)c1=O	26.8*
CCOc1cc(/C=C2\C(=O)NN(c3ccccc3)C2=O)cc(Cl)c1OCc1ccc(Cl)cc1	7.4
COC(=O)C1C(=O)C(C(=O)OC)C(c2cccs2)C(C#N)(C#N)C1c1cccs1 (stereo unspecified)	-1.1
Cc1ccc(S(=O)(=O)Nc2cc(Sc3nc4ccccc4s3)c(O)c3ccccc23)cc1	9.6
CCOC(=O)C1=C(C)N=c2s/c(=C\c3ccc(O)c(Br)c3)c(=O)n2C1c1ccc(OC)cc1 (stereo unspecified)	35.3*
CSc1nc(NNC(=O)c2ccco2)c2c3c(sc2n1)COC(C)(C)C3	1.5
COc1cc(/C=c2/sc3n(c2=O)C(c2ccccc2Cl)C2=C(N=3)c3ccccc3CC2)ccc1OCc1ccc2c(c1)OCO2 (stereo unspecified)	-1.2
C=CCS(=O)(=O)N1CCC(CCC(=O)NC2CC2)CC1	-1.5
O=C(Nc1ccc(Oc2ccccc2)cc1)c1ccncc1	3.5
CCOC(=O)c1cc(-c2ccc([N+](=O)[O-])cc2)n(NC(=O)COc2ccccc2C)c1C	0.1
c1ccc(-c2nnc3sc(-c4cccnc4)nn23)cc1	-7.4
COc1cccc2c1Oc1nc(-c3ccccc3)nc(SCC(=O)Nc3ccccc3)c1C2	-6.3
O=C1C2=CC(C=NCC(O)CO)C(=O)N2c2ccccc21 (stereo unspecified)	25.3*
CC(C)(C)c1cc(=O)n(-c2ccccc2)[nH]1	72.9*
CNC12CC3CC(CC(C)(C3)C1)C2	-3.6
CCCCOc1cccc(NC(=O)c2ccco2)c1	-4.5
CCNc1nc(Sc2nc(C)cc(C)n2)nc(N(c2ccccc2)c2ccccc2)n1	1.4

Screening results deposited in PubChem by Pan Lab, Icahn School of Medicine at Mount Sinai.
